Here are results for 22 compounds from PubChem BioAssay (EPA / NIEHS).

Holding throughout (conditions): mRNA level, 48 h; actives raise or lower the signal
Read-out in assay [1]: growth arrest and DNA damage 45 (GADD45A), GADD45A (gene 1647)
Nature of the assay: LTEA_HepaRG_GADD45A: Life Technologies and Expression Analysis (LTEA) Assay for growth arrest and DNA damage 45 (GADD45A) using HepaRG (AID 2283458). The essentials:
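Cells plated and cultured 48 h, switched to serum-free induction medium, then dosed for 48 h (100 uM top, half-log dilutions, 0.5% DMSO). RNA was isolated and transcript measured by Fluidigm qRT-PCR.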

Read-out in assay [2]: Forkhead box O3 (FOXO3), FOXO3 (gene 2309)
Nature of the assay: LTEA_HepaRG_FOXO3: Life Technologies and Expression Analysis (LTEA) Assay for Forkhead box O3 (FOXO3) using HepaRG (AID 2283459). A digest of the protocol:
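HepaRG, 48 h post-dose; 8 conc., half-log from 100 uM, 0.5% DMSO, duplicates; serum-free induction medium. Readout: FOXO3 mRNA, TaqMan qRT-PCR, housekeeping-normalized. Bidirectional curve fit vs DMSO baseline.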

Read-out in assay [3]: ABC Transporter (ABCB1), ABCB1 (gene 5243)
Nature of the assay: LTEA_HepaRG_ABCB1: Life Technologies and Expression Analysis (LTEA) Assay for ABC Transporter (ABCB1) using HepaRG (AID 2283460). The essentials: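 Expression of ABCB1 was quantified by qRT-PCR against three housekeeping genes after human HepaRG cultures received test chemicals for 48 hours. Concentrations spanned eight half-log steps topping at 100 uM in 0.5% DMSO; gain or loss of signal was fitted relative to vehicle.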

Read-out in assay [4]: growth arrest and DNA damage 45 (GADD45B), GADD45B (gene 4616)
Put plainly: LTEA_HepaRG_GADD45B: Life Technologies and Expression Analysis (LTEA) Assay for growth arrest and DNA damage 45 (GADD45B) using HepaRG (AID 2283461). A digest of the protocol:
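Differentiated human HepaRG cells in serum-free induction medium exposed 48 h in duplicate to eight concentrations, top 100 uM, half-log steps, 0.5% DMSO. GADD45B mRNA by TaqMan qRT-PCR, normalized to ACTB, GAPDH, POLR2A; bidirectional fit versus DMSO.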

Read-out in assay [5]: ABC Transporter (ABCC3), ABCC3 (gene 8714)
Put plainly: LTEA_HepaRG_ABCC3: Life Technologies and Expression Analysis (LTEA) Assay for ABC Transporter (ABCC3) using HepaRG (AID 2283462). The essentials:
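Differentiated human HepaRG cells exposed 48 h in serum-free induction medium, 0.5% DMSO vehicle, 8-point half-log series to 100 uM in duplicate. ABCC3 mRNA by qRT-PCR, normalised to ACTB, GAPDH, POLR2A; bidirectional fit vs DMSO.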

Read-out in assay [6]: ABC Transporter (ABCB11), ABCB11 (gene 8647)
Nature of the assay: LTEA_HepaRG_ABCB11: Life Technologies and Expression Analysis (LTEA) Assay for ABC Transporter (ABCB11) using HepaRG (AID 2283463). A digest of the protocol:
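ABCB11 transcript levels are read by Fluidigm TaqMan qRT-PCR after 48 h chemical treatment of human HepaRG cells. Concentrations span 100 uM downward in half-log steps with 0.5% DMSO; gain or loss is fitted against DMSO controls.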

Read-out in assay [7]: ABC Transporter (ABCC2), ABCC2 (gene 1244)
Put plainly: LTEA_HepaRG_ABCC2: Life Technologies and Expression Analysis (LTEA) Assay for ABC Transporter (ABCC2) using HepaRG (AID 2283464). The essentials: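 Differentiated HepaRG cells in serum-free induction medium exposed 48 h to eight half-log concentrations up to 100 uM, 0.5% DMSO, in duplicate. ABCC2 mRNA measured by qRT-PCR (TaqMan, Fluidigm), normalized to ACTB, GAPDH and POLR2A. Fitted in both directions against DMSO.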

Read-out in assay [8]: ATP-citrate lyase (ACLY), ACLY (gene 47)
Put plainly: LTEA_HepaRG_ACLY: Life Technologies and Expression Analysis (LTEA) Assay for ATP-citrate lyase (ACLY) using HepaRG (AID 2283466). The essentials:
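HepaRG, 48 h exposure, 8-pt half-log dilutions (top 100 uM), 0.5% DMSO. Readout: ACLY mRNA, TaqMan qRT-PCR, housekeeping-normalized (ACTB/GAPDH/POLR2A). Bidirectional curve fit vs DMSO.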

Read-out in assay [9]: Broad substrate specificity ATP-binding cassette transporter ABCG2 (Homo sapiens) (UniProt Q9UNQ0)
Nature of the assay: LTEA_HepaRG_ABCG2: Life Technologies and Expression Analysis (LTEA) Assay for ABC Transporter (ABCG2) using HepaRG (AID 2283465). The essentials:
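Read-out is ABCG2 mRNA induction or loss quantified by qRT-PCR after 48 h chemical treatment of human HepaRG cells, normalized to three housekeeping genes. Concentrations reached 100 uM top in half-log steps; fitting was bidirectional against 0.5% DMSO.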

Activity calls are given as the source filed them. The calls were made as follows: active = hit-call score of the fitted dose curve at least 0.9, where 1 is the maximum; inactive = score below 0.9.

Sequence of Broad substrate specificity ATP-binding cassette transporter ABCG2 (Homo sapiens) (Q9UNQ0 whole entry, looked up): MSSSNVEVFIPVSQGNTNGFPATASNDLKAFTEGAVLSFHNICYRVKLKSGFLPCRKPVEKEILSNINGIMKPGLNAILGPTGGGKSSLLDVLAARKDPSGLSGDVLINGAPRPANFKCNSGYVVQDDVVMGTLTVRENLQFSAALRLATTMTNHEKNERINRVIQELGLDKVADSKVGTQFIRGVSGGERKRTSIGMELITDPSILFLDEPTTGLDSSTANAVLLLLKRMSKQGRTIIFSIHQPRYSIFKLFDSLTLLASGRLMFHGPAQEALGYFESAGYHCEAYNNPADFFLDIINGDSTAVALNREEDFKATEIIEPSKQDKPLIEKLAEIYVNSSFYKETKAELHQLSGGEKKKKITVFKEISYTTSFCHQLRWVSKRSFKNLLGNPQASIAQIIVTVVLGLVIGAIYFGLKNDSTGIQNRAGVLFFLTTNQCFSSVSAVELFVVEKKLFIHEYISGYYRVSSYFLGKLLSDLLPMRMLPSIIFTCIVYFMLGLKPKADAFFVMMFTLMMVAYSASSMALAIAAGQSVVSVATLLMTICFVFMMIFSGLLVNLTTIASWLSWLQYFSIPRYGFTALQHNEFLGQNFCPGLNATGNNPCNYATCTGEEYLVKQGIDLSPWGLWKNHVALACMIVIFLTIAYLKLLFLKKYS

In general, AC50 refers to the concentration giving half of the maximal activity seen. For the compound `CCCCC(CC)COP(=O)(OCC(CC)CCCC)OCC(CC)CCCC` (stereo not given), the compound was classed as inactive in assay [1], in assay [2], in assay [4], in assay [5], in [6] and in assay [7]. For the same compound, in assay [8], the compound was classed as inactive. Besides, the concentration at half-maximal activity (AC50) in [3] is 8.5 µM (active).

With `CCCCCCC(CCCCCCCCCCC(=O)OCC(COC(C)=O)OC(C)=O)OC(C)=O` (stereo not given), the outcome in assay [1], in assay [2], in assay [3], in assay [4], in assay [5] and in [6] was inactive. The compound was classed as inactive in assay [7] and in assay [8].

As to `Cc1cn([C@H]2C=C[C@@H](CO)O2)c(=O)[nH]c1=O`, the result in [2], in assay [3], in assay [4], in assay [5], in assay [6] and in assay [7] was inactive.

Consider `CCCCCCCCCCCCCCCCO`, for which the compound was classed as inactive in assay [1], in [2], in assay [3], in [4], in assay [5] and in assay [6]. The call in assay [7] and in assay [8] was inactive.

For the compound `C/C=C/c1ccc(OC)cc1`, the result in assay [1], in [2], in assay [3], in assay [4], in [5] and in [6] was inactive. Moreover, the result in assay [7], in assay [9] and in assay [8] was inactive.

As to `c1ccc2occc2c1`, the compound was classed as inactive in assay [1], in assay [2], in [3], in assay [4], in assay [5] and in assay [6]. In addition, the compound was classed as inactive in assay [7] and in [8].

For the compound `Nc1nc(Cl)nc2c1ncn2[C@H]1C[C@H](O)[C@@H](CO)O1`, the AC50 is 0.263 µM (active) in assay [1]; 2.18 µM (active) in assay [2]; 1.39 µM (active) in assay [3]; 0.447 µM (active) in [4]; 0.987 µM (active) in assay [5]; 0.593 µM (active) in assay [6]. The concentration at half-maximal activity (AC50) in assay [7] is 1.12 µM (active). Besides, the call in [9] and in [8] was inactive.

As to `Cn1cnc2c1c(=O)[nH]c(=O)n2C`, the outcome in assay [1], in [2], in assay [3], in assay [4], in [5] and in [6] was inactive. Further, the call in assay [7], in assay [9] and in assay [8] was inactive.

In the case of `CO[C@@H]1COCC[C@@H]1N[C@@H]1CC[C@@](C(=O)N2CCc3ncc(C(F)(F)F)cc3C2)(C(C)C)C1`, the result in assay [1], in [2], in assay [3], in assay [4], in assay [5] and in assay [6] was inactive. Moreover, the result in [7] and in assay [8] was inactive.

With `CCCC(=O)O`, the concentration at half-maximal activity (AC50) in assay [1] is 0.0993 µM (active). For the same compound, the outcome in assay [3], in assay [4], in assay [5], in assay [6], in assay [7] and in assay [8] was inactive.

Turning to `CCCCC(CC)COC(=O)CCCCCCCC(=O)OCC(CC)CCCC` (stereo not given), the result in assay [1], in [2], in assay [3], in assay [4], in [5] and in assay [6] was inactive. Also, the compound was classed as inactive in assay [7], in assay [9] and in [8].

In the case of `Cc1occc(=O)c1O`, the compound was classed as inactive in [1], in [2], in assay [3], in [4], in assay [5] and in assay [6]. Also, the outcome in assay [7], in assay [9] and in assay [8] was inactive.

As to `CSc1ccc(Oc2ccc(S(N)(=O)=O)cc2CN(C)C)cc1C`, the outcome in assay [1], in [2], in [3], in [4], in assay [7] and in assay [8] was inactive. For the same compound, the half-maximal activity concentration (AC50) in assay [5] is 81.5 µM (active); in assay [6], 84.6 µM (active).

Take `O=C(O)CN(CC(=O)O)CC(=O)O`: the compound was called inactive in assay [1], in assay [2], in [3], in assay [4], in [5] and in assay [6]. Also, the result in [7] and in assay [8] was inactive.

On to `CCCCC(CC)CO` (stereo not given), for which the compound was classed as inactive in assay [1], in assay [2], in assay [3], in assay [4], in assay [5] and in assay [6]. Besides, the compound was classed as inactive in [7] and in assay [8].

With `CC(C)c1cccc(C(C)C)c1NC(=O)NS(=O)(=O)c1cc(C(C)(C)O)co1`, the compound was called inactive in [2], in assay [4], in assay [5] and in assay [6]. The AC50 in assay [3] is 6.65 µM (active); in [7] it was 3.34 µM (active).

As to `O=[Si]=O`, the compound was classed as inactive in assay [2], in assay [3], in assay [4], in [5], in [6] and in [7]. In addition, the result in assay [9] was inactive.

With `COc1ccc(OC(F)(F)F)cc1CN[C@H]1CCCN[C@H]1c1ccccc1`, the half-maximal activity concentration (AC50) in [2] was 76.3 µM (active); in assay [3] it was 83.7 µM (active); in assay [7] it was 82.9 µM (active); in assay [8], 95.6 µM (active). The compound was classed as inactive in [4], in [5], in assay [6] and in assay [9].

Take `O=C1NC(=O)C(c2ccccc2)(c2ccccc2)N1`: the compound was classed as inactive in [2], in assay [3], in assay [4], in assay [5], in assay [6] and in assay [8]. In [7], the AC50 was 50 µM (active).

With `CC(=O)O`, the result in assay [2], in assay [3], in assay [4], in [5], in assay [6] and in [7] was inactive. Further, the result in assay [8] was inactive.

On to `CCCCOC(=O)CCCCC(=O)OCCCC`, for which the result in assay [2], in [3], in assay [4], in [5], in assay [6] and in assay [7] was inactive. Moreover, the compound was classed as inactive in [9].

For `C=CCc1ccc(OC)c(OC)c1`, the call in [2], in assay [3], in assay [4], in assay [5], in [6] and in assay [7] was inactive.
